Source: PubChem BioAssay (NCI)
About 79,000 compounds went through this panel and 15% of them were active in at least one assay; those are over-represented in the sample as a whole. A number with no mark means an inactive call. The source made the active and inactive calls. Cut-off read from the data, not from the text of the source: active = growth inhibition above about 70%; inactive = the rest.

What was measured:
[1] = NCI Yeast Anticancer Drug Screen. Data for the rad50 strain (AID 155);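 note: 0% = growth of vehicle-only cultures of the same strain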; conditions: S. cerevisiae rad50 strain growth inhibition, hits give high values
How it was run: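 Yeast carrying a defined DNA repair defect were exposed to test compounds, and growth was compared with vehicle-treated controls to give percent inhibition.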

[2] = NCI Yeast Anticancer Drug Screen. Data for the mec2-1 strain (AID 157); conditions: S. cerevisiae mec2-1 strain, hits give high values
How it was run: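 Mutant yeast (mec2-1) grown with compound; growth inhibition relative to vehicle control reported.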

[3] = NCI Yeast Anticancer Drug Screen. Data for the sgs1 mgt1 strain (AID 161);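 note: 0% = growth of cultures given vehicle only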; conditions: S. cerevisiae sgs1 mgt1 strain, hits give high values
How it was run: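 Growth of a repair-deficient yeast mutant was monitored after compound treatment and expressed as inhibition relative to vehicle-treated cultures.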

[4] = NCI Yeast Anticancer Drug Screen. Data for the cln2 rad14 strain (AID 165);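 note: 0% = growth equal to vehicle treated cultures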; conditions: S. cerevisiae cln2 rad14 strain, hits give high values
How it was run: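 Readout is yeast growth inhibition versus vehicle-treated controls, using a strain with cln2 and rad14 alterations exposed to compound.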

[5] = NCI Yeast Anticancer Drug Screen. Data for the bub3 strain (AID 167); conditions: S. cerevisiae bub3 mutant strain, hits give high values
How it was run: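 Compounds were applied to a genetically altered yeast strain carrying a cell-cycle control defect. Growth inhibition was scored against vehicle-treated controls.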

[6] = NCI Yeast Anticancer Drug Screen. Data for the mlh1 rad18 strain (AID 175); conditions: S. cerevisiae mlh1 rad18 strain growth inhibition, hits give high values
How it was run: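 Genetically defined yeast (DNA repair-deficient) exposed to compounds; growth inhibition determined relative to vehicle.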

[7] = at 5.0 µM (retest, dose inferred, filed as 0.5)
[8] = at 50.0 µM (retest, dose inferred, filed as 5.0)

Row | Structure (SMILES) | growth inhibition [1, 7] [%] | growth inhibition [1, 8] | growth inhibition [2, 7] [%] | growth inhibition [2, 8] | growth inhibition [3, 7] [%] | growth inhibition [3, 8] | growth inhibition [4, 7] [%] | growth inhibition [4, 8] | growth inhibition [5, 7] [%] | growth inhibition [5, 8] | growth inhibition [6, 7] [%] | growth inhibition [6, 8]
1 | CCCCNC(=O)C(C)O (stereo not drawn) | 5 | 23% | 0 | 3% | 0 | 4% | 5 | 0% | 1 | -2% | 3 | 8%
2 | CCOC(=O)C(NC(C)=O)C(=O)c1ccccc1 (stereo not drawn) | -3 | 6% | -3 | -4% | 0 | -1% | 11 | -4% | 2 | -1% | -35 | -6%
3 | CC(O)C(=O)NCCc1ccccc1 (stereo not drawn) | 8 | 4% | -3 | -2% | -1 | 1% | 2 | 3% | -1 | -2% | 4 | 10%
4 | C=CC(=O)OCCOCc1ccccc1 | 4 | 29% | -3 | 12% | -1 | 27% | -2 | -12% | 1 | 12% | -32 | 18%
5 | CC(C)(C)c1cc([N+](=O)[O-])c(O)c([N+](=O)[O-])c1 | 36 | 89% (active) | 11 | 54% | 15 | 74% (active) | 22 | 46% | 18 | 74% (active) | 2 | 81% (active)
6 | C1CCC(CCCc2nn[nH]n2)CC1 | 20 | 53% | -1 | 64% | -2 | 51% | 1 | 44% | 1 | 78% (active) | 13 | 61%
7 | Oc1ccc(/C=C/c2ccc(Cl)cc2)cc1 | -26 | 97% (active) | 5 | 98% (active) | 4 | 97% (active) | 7 | 97% (active) | 10 | 98% (active) | 13 | 96% (active)
8 | CSS(C)(=O)=O | 59 | 98% (active) | 6 | 99% (active) | 10 | 99% (active) | -4 | 98% (active) | -1 | 99% (active) | 3 | 95% (active)
9 | O=[N+]([O-])c1ccc2nc3ccccc3[n+]([O-])c2c1 | 25 | 99% (active) | 19 | 99% (active) | 33 | 100% (active) | -1 | 99% (active) | 50 | 100% (active) | 38 | 99% (active)
10 | O=C(CO)NCCO | 1 | 0% | 3 | 5% | -2 | 2% | 5 | -2% | 5 | -5% | 0 | 2%
11 | COc1ccc(/C(C#N)=C/c2cccc(N)c2)cc1 | 6 | 16% | 3 | 10% | 1 | 27% | 2 | 2% | 13 | 42% | -30 | 12%
12 | O=Cc1ccc(O)c(O)c1O | -7 | 66% | -3 | 54% | -6 | 35% | 0 | 36% | 9 | 73% (active) | -30 | 86% (active)
13 | O=C(/C=C/c1ccccc1)c1ccc(N=Cc2ccccc2)cc1 | -37 | 30% | 6 | 21% | 2 | 68% | 1 | 6% | 7 | 54% | 8 | 38%
14 | O=c1c2ccccc2ncn1O | -1 | 93% (active) | 1 | 54% | 8 | 98% (active) | 10 | 21% | 5 | 89% (active) | -12 | 81% (active)
